Experimental data from PubChem BioAssay (NCATS).
Records with an inconclusive call do not appear. The source made the active and inactive calls. The call rests on the fitted dose curve; in most records, active means well fitted inhibition curve with a large enough effect; inconclusive means small, poorly fitted or top-dose-only effect, or effect the other way; inactive means flat fitted curve, though single readings scatter.

The compounds below were run against ATP-dependent 6-phosphofructokinase (Trypanosoma brucei brucei) (UniProt O15648) (assay: qHTS Assay to Find Inhibitors of T. brucei phosphofructokinase: hit validation (AID 492961;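 on activity change, negative = inhibition: luminescence reports ADP formed as PFK phosphorylates fructose-6-phosphate with ATP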)). Details: T. brucei PFK, ADP-Glo luminescence; series mostly up to 51.4 µM; activity change, negative = inhibition: at the top concentration.
Outline: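 Measures ADP output of PFK (1.25 nM) at 0.1 mM ATP, 0.5 mM F6P, pH 8.0 TEA buffer with 5 mM MgCl2. No-enzyme wells define full inhibition; uninhibited enzyme wells define zero.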
On the % scale 0 is the no-effect control and ±100 the full control effect; potency means the concentration at half of the fitted maximal effect.

ATP-dependent 6-phosphofructokinase (Trypanosoma brucei brucei), sequence (O15648 whole entry, looked up): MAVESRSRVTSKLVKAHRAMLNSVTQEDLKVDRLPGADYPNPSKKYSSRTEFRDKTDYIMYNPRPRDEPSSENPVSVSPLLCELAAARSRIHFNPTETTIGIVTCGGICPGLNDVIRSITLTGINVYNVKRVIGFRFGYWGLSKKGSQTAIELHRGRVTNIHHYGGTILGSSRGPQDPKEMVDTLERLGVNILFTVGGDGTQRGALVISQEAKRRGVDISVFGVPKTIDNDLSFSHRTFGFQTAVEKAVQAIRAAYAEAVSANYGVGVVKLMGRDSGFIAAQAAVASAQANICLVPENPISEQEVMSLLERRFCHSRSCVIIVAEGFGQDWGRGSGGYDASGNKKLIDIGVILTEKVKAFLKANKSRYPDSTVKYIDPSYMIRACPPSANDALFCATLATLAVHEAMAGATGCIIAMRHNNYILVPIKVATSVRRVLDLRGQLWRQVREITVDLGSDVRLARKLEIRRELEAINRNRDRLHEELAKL

`Oc1ccc(Cl)cc1Cc1cc(Cl)ccc1O` was tested. Which “activity change, negative = inhibition” value did it give?
Its value is -7.24% (inactive).

Which “activity change, negative = inhibition” value does the source give for `CC(C)Cc1ccc(CC(=O)O)cc1` here?
The value was 0.374% (inactive).

Which “activity change, negative = inhibition” value does the source give for `COc1cc(C(=S)N2CCOCC2)ccc1O` here?
Its value is 13.7% (inactive).

Which “activity change, negative = inhibition” value does the source give for `CCOC(=O)c1ccc(N)cc1` here?
Its value is -0.324% [at 24.3 µM] (inactive).

For `O=C(NCCc1c[nH]c2ccccc12)c1cccnc1`, which “activity change, negative = inhibition” value is on record?
The value was 0% (inactive).

With `Nc1ccc(S(=O)(=O)NCc2ccccc2)cc1` as the compound, how does the “activity change, negative = inhibition” value read?
The value was -4.84% (inactive).

For `O=S(=O)(O)c1ccc(O)cc1`, which “activity change, negative = inhibition” value is on record?
Its value is 6.78% (inactive).

For `CC(C)(Cc1c[nH]c2ccccc12)NCC(O)COc1ccccc1C#N` (stereo unspecified), which “activity change, negative = inhibition” value is on record?
Its value is -1.64% (inactive).

`NCc1ccccc1Sc1ccccc1CO` was tested. Which “activity change, negative = inhibition” value did it give?
The value was -6.54% (inactive).

`COc1cc(NS(=O)(=O)c2ccc(N)cc2)ncn1` was tested. Which “activity change, negative = inhibition” value did it give?
Its value is 0.337% [at 24.3 µM] (inactive).

Which “activity change, negative = inhibition” value does the source give for `CCCCNc1ccc(C(=O)OCCOCCOCCOCCOCCOCCOCCOCCOCCOC)cc1` here?
Its value is 1.75% [at 24.3 µM] (inactive).

For `COc1ccc(C(=O)c2ccccc2O)c(O)c1`, which “activity change, negative = inhibition” value is on record?
Its value is -4.13% [at 24.3 µM] (inactive).

`C[N+]1(C)CCC(=C(c2ccccc2)c2ccccc2)CC1` was tested. Which “activity change, negative = inhibition” value did it give?
The value was -0.963% [at 24.3 µM] (inactive).

For `CN(C)CCN1C(=O)c2ccccc2N(C)c2ccccc21`, which “activity change, negative = inhibition” value is on record?
Its value is 13.8% (inactive).

`Oc1ccccc1C=NCc1ccccc1` was tested. Which “activity change, negative = inhibition” value did it give?
The value was -6% (inactive).

How did the “activity change, negative = inhibition” value turn out when `CCOC(=O)C(C#N)=C(c1ccccc1)c1ccccc1` was run?
Its value is -6.41% (inactive).

Which “activity change, negative = inhibition” value does the source give for `CNCCCCOc1ccccc1Cc1ccccc1` here?
The value was 0.927% (inactive).

For `C[N+]1(CC2COC(c3ccccc3)(C3CCCCC3)O2)CCCCC1` (stereo unspecified), which “activity change, negative = inhibition” value is on record?
Its value is 1.5% (inactive).

With `CN1CCN(C2=Nc3cc(F)ccc3Cc3ccccc32)CC1` as the compound, how does the “activity change, negative = inhibition” value read?
Its value is 1.53% (inactive).

`CC(=O)NC(=O)c1ccccc1O` was tested. Which “activity change, negative = inhibition” value did it give?
Its value is -5.13% (inactive).

With `COc1ccc2c(c1)c1c3n2CCN(C)C3=NCC1` as the compound, how does the “activity change, negative = inhibition” value read?
The value was -8.29% (inactive).

For `CCCCc1cc2ccccc2c(OCCN(C)C)n1`, which “activity change, negative = inhibition” value is on record?
Its value is 13.1% [at 24.3 µM] (inactive).

`CC(=O)Nc1ccc(S(=O)(=O)Nc2ccc([N+](=O)[O-])cc2)cc1` was tested. Which “activity change, negative = inhibition” value did it give?
The value was -8.84% (inactive).

With `CC(C)NCC(O)c1ccc2ccccc2c1` (stereo unspecified) as the compound, how does the “activity change, negative = inhibition” value read?
Its value is -4.27% (inactive).

Which “activity change, negative = inhibition” value does the source give for `CC(=O)O[C@H]1C[C@@H]2CC[C@@H]3[C@H](CC[C@@]4(C)[C@H]3C[C@H]([N+]3(C)CCCCC3)[C@@H]4OC(C)=O)[C@@]2(C)C[C@@H]1N1CCCCC1` here?
Its value is -1.89% (inactive).

With `Cc1ccc(O)c([C@H](CCN(C(C)C)C(C)C)c2ccccc2)c1` as the compound, how does the “activity change, negative = inhibition” value read?
The value was 3.11% (inactive).

`CCOc1ccccc1OCCN[C@H](C)Cc1ccc(OC)c(S(N)(=O)=O)c1` was tested. Which “activity change, negative = inhibition” value did it give?
The value was 3.14% (inactive).

`CCN(CC)CCOC(=O)C1(c2ccccc2)CCCC1` was tested. Which “activity change, negative = inhibition” value did it give?
The value was -2.79% (inactive).

For `C#C[C@]1(O)CC[C@H]2[C@@H]3CCC4=CC(=O)CC[C@@H]4[C@H]3CC[C@@]21CC`, which “activity change, negative = inhibition” value is on record?
The value was -5.09% (inactive).

Which “activity change, negative = inhibition” value does the source give for `OC[C@H]1O[C@@H]2O[C@H]3[C@H](O)[C@@H](O)[C@@H](O[C@H]4[C@H](O)[C@@H](O)[C@@H](O[C@H]5[C@H](O)[C@@H](O)[C@@H](O[C@H]6[C@H](O)[C@@H](O)[C@@H](O[C@H]7[C@H](O)[C@@H](O)[C@@H](O[C@H]8[C@H](O)[C@@H](O)[C@@H](O[C@H]1[C@H](O)[C@H]2O)O[C@@H]8CO)O[C@@H]7CO)O[C@@H]6CO)O[C@@H]5CO)O[C@@H]4CO)O[C@@H]3CO` here?
The value was 14.8% (inactive).

`COP(=O)(OC)OC(c1ccc(Cl)cc1)P(=O)(OC)OC` (stereo unspecified) was tested. Which “activity change, negative = inhibition” value did it give?
Its value is -7.36% (inactive).

With `C=C[C@@]1(C)CC(=O)[C@]2(O)[C@@]3(C)[C@@H](O)CCC(C)(C)[C@@H]3[C@H](O)[C@H](OC(C)=O)[C@@]2(C)O1` as the compound, how does the “activity change, negative = inhibition” value read?
Its value is 0.0934% (inactive).

For `CN1CCc2cccc3c2[C@H]1Cc1ccc(O)c(O)c1-3`, which Potency is on record?
Its Potency is 12.6 µM (active).

Which “activity change, negative = inhibition” value does the source give for `COc1ccc(CCN(C)CCCN2CCc3cc(OC)c(OC)cc3CC2=O)cc1OC` here?
Its value is 6.49% (inactive).

`Cc1cccc(C)c1NC(=O)CN1CCCCCC1` was tested. Which “activity change, negative = inhibition” value did it give?
The value was -3.22% (inactive).

`CCCCCCCCCCCCCCCCO` was tested. Which “activity change, negative = inhibition” value did it give?
The value was -5.2% (inactive).
